Test results from PubChem BioAssay (EPA / NIEHS).
Results filed as inconclusive are left out. Activity calls are given as the source filed them. How the source made its calls, unless noted: active means hit-call score of the fitted dose curve at least 0.9, where 1 is the maximum; inactive means score below 0.9.

Tests used:
[1] = CCTE_Deisenroth_DEVTOX-GLR_Endo_CellCount: Viability Assessment in CCTE's DevTox GLR-Endo Assay, Deisenroth Lab (AID 2284420)
Procedure: CCTE_Deisenroth_DEVTOX-GLR_Endo assay is a cell-based, multiplex-readout assay that uses RUES2-GLR, a human pluripotent cell line, with measurements taken at 48 hours after chemical dosing in a 384-well microplateCCTE_Deisenroth_DEVTOX-GLR_Endo_CellCount is 1 of 4 assay components calculated from the CCTE_Deisenroth_DEVTOX-GLR_Endo assay and it measures cell count. Using fluorescent nuclear staining, loss-of-signal activity can be used to understand changes in cell viability with fluorescent microscopy. It is designed to make measurements of nuclei counts as a surrogate for cell number, as detected with optical fluorescence microscopy by Perkin Elmer Harmony nuclei detection algorithm. To generalize the intended target to other relatable targets, this assay component is annotated to the cell cycle intended target family, where the subfamily is cytotoxicity.Data from the assay component CCTE_Deisenroth_DEVTOX-GLR_Endo_CellCount was analyzed as 1 assay endpoint. The endpoint the percent change in cell count relative to the 0.2% DMSO control in the CCTE_Deisenroth_DEVTOX-GLR_Endo assay. Furthermore, this assay endpoint can be referred to as a primary readout, because this assay has produced multiple assay endpoints where this one serves as a measure of cytotoxicity.
All assay protocols are aligned to the DevTox GLR-Endo assay workflow. […]

[2] = test system: SRY-box transcription factor 17 (SOX17) Protein Expression, Deisenroth Lab, SOX17 (gene 64321); experiment: CCTE_Deisenroth_DEVTOX-GLR_Pluri_SOX17: CCTE's DevTox GLR-Pluri Assay Evaluation of SRY-box transcription factor 17 (SOX17) Protein Expression, Deisenroth Lab (AID 2284427; active means hit-call score of the fitted dose curve at least 0.9, where 1 is the maximum)
Method in brief: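 Using an inducible fluorescent SOX17 reporter in human pluripotent RUES2-GLR cells, compounds (1 nM - 200 uM) were given twice over 48 h differentiation. Percent SOX17+ cells minus DMSO control came from high-content image analysis.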

[3] = test system: SRY-box transcription factor 2 (SOX2) Protein Expression, Deisenroth Lab, SOX2 (gene 6657); experiment: CCTE_Deisenroth_DEVTOX-GLR_Pluri_SOX2: CCTE's DevTox GLR-Pluri Assay Evaluation of SRY-box transcription factor 2 (SOX2) Protein Expression, Deisenroth Lab (AID 2284428)
Method in brief: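 Percent SOX2+ RUES2-GLR cells, determined by fluorescence microscopy after 48 h and two 24-h-interval chemical exposures spanning 1 nM–200 uM, served as the endpoint. Values are expressed relative to 0.2% DMSO; total cell counts assessed viability.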

[4] = test system: Brachyury (BRA) Protein Expression, Deisenroth Lab, TBXT (gene 6862); experiment: CCTE_Deisenroth_DEVTOX-GLR_Pluri_BRA: CCTE's DevTox GLR-Pluri Assay Evaluation of Brachyury (BRA) Protein Expression, Deisenroth Lab (AID 2284429; active means hit-call score of the fitted dose curve at least 0.9, where 1 is the maximum)
Method in brief: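 RUES2-GLR human pluripotent cells differentiated 48 hours with two chemical exposures 24 hours apart, 10-point series 1 nM–200 uM. Fixed, nuclear-stained, imaged; endpoint is percent BRA+ cells minus 0.2% DMSO control.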

[5] = CCTE_Deisenroth_DEVTOX-GLR_Pluri_CellCount: Viability Assessment in CCTE's DevTox GLR-Pluri Assay Evaluation of Total Cell Counts, Deisenroth Lab (AID 2284430)
Method in brief: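 RUES2-GLR human pluripotent cells, seeded 24 h, then differentiated 48 h with two chemical exposures 24 h apart; 10-point series 1 nM - 200 uM. Fixed, nuclear-stained, imaged (5 fields/well); nuclei count as % change vs 0.2% DMSO.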

Measured: outcome

CC(C)Cc1ccc(C(C)C(=O)O)cc1 (stereo not given)
inactive: [1] | [2] | [3] | [4] | [5]

O=C(O)c1ccccc1O
inactive: [1] | [2] | [3] | [4] | [5]
